Test [1] can be described thus: inhibitors of TNFa-induced NFkB p65 translocation, primary screen, imaging, HUVEC, MLSMR starter and 10KST1 sets (AID 438;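 active = inhibition above 20% together with a positive visual image hit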;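 also: compound added about 3h40 before a 20 min TNFalpha stimulation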;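 as to inhibition: signal is the nuclear over cytoplasmic p65 intensity ratio per well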). The note with it: HUVEC TNFa-induced p65 nuclear translocation; cell count: measured here: nuclei count (cytotoxicity indicator), at 2.08 µM; inhibition: at 2 µM, stronger effect = higher value, 0% TNFa-plus-vehicle, 100% no-TNFa wells.
Test [2] can be described thus: reduction of polyQ htt aggregates in cells – imaging, exon1htt(103Q)mCFP cells, high-content imaging, primary screen (AID 483;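 active = visual image review flags a hit and inhibition of aggregation exceeds 20%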;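 also: compound exposure lasted 3 days before fixation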;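 as to nuclei count: percent of the per-plate median nuclei count of sample wells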). The note with it: exon1htt(103Q)mCFP cell line, aggregate imaging, at 2 µM; inhibition of aggregation: stronger effect = higher value; nuclei count: measured here: cell count, toxicity.
Test [3] can be described thus: endothelial E-selectin expression blockers – imaging, HUVEC, immunofluorescence, MLSMR starter and 10KST1 sets, primary screen (AID 487;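 active = visually confirmed hit in the image check and inhibition above 20%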;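 as to inhibition: signal is fraction of cell area covered by stained E-selectin grains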;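 as to nuclei count: 100% = median nuclei count of all wells on the same plate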). The conditions noted are these: HUVEC TNFalpha-induced E-selectin immunofluorescence imaging, at 2 µM; inhibition: stronger effect = higher value; nuclei count: measured here: cell number, toxicity.
Test [4] addresses Voltage-gated potassium channel subunit beta-2 (Rattus norvegicus) (UniProt P62483). In words: inhibitors of rat Kvbeta2 reductase activity – biochemical, NADPH fluorescence, primary screen (AID 622;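 active = fluorescence slope higher than the sample average by over 3 SD, cut at about -0.22 in these data, passing the limit was not always enough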;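 also: slope of raw intensity against log time taken from 70 to 1610 s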). The note with it: recombinant KvBeta, 4-cyanobenzaldehyde reduction, at 10 µM, stronger effect = higher value.
For test [5] the target is unchanged. The test is described as follows: enhancers of rat Kvbeta2 NADPH turnover – biochemical, NADPH fluorescence, primary screen (AID 623;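 active = NADPH fluorescence slope more negative than the mean of all samples by about 3 SD, 99.7% confidence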;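 also: fluorescence intensity change per second fitted from 20 to 320 s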). The conditions noted are these: Recombinant KvBeta, NADPH fluorescence decrease slope, 10 min; at 10 µM; stronger effect = lower value.
The target of test [6] is Alpha-2C adrenergic receptor (Homo sapiens) (UniProt P18825). In words: compounds altering alpha2C-coupled GIRK flux – cell-based, HEK293 alpha2C/GIRK1/2, thallium flux, primary screen (AID 624;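 active = fluorescence slope after compound addition differing from the mean of all screened samples at 99.7% confidence, in either direction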;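 also: slope of fluorescence ratio to pre-addition baseline per second over 15 to 24 s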). The conditions noted are these: thallium flux BTC fluorescence, at 10 µM, actives lie on both sides.
Test [7] is described as follows: blockers of RIG-like receptor reporter activation – cell-based, Sendai virus stimulus, luciferase, 10K MLSCN set, TLR/RLR signaling modifier project, primary screen (AID 602276;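 active = inhibition at or above 50% at 10 µM; inactive = inhibition below 50%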;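 also: firefly luciferase from ISG56 promoter only with Renilla not read in this screen; 0% = Sendai virus plus DMSO and 100% = medium plus DMSO without virus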). The conditions noted are these: HEK293 RL24 IRF3 luciferase reporter, at 10 µM, stronger effect = higher value.
A short description of test [8]: TLR3 IRF3 reporter activation blockers – cell-based, poly I:C stimulus, luciferase, 10K MLSCN set, primary screen (AID 602277). The note with it: HEK293-TLR3 RL24 IRF3 luciferase reporter, at 10 µM, stronger effect = higher value.

The source made the active and inactive calls.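 The calls were made as follows, unless noted: active = inhibition of the reporter signal at or above 50%; inactive = inhibition below 50%.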

The values that follow come from PubChem BioAssay.

Chain of Alpha-2C adrenergic receptor (Homo sapiens) (P18825 whole entry, looked up): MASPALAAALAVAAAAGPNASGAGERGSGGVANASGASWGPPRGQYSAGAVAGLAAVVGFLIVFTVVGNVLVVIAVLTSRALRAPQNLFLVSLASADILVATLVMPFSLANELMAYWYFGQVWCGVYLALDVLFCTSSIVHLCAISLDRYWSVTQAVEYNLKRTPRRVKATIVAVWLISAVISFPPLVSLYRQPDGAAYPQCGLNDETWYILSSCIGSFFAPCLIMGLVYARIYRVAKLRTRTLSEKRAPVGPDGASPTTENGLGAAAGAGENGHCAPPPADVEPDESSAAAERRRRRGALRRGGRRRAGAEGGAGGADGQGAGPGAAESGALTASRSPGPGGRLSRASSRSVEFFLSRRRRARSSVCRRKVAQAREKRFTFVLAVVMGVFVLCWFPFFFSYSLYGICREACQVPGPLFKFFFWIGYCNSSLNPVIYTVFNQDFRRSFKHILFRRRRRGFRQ
Chain of Voltage-gated potassium channel subunit beta-2 (Rattus norvegicus) (P62483 whole entry, looked up): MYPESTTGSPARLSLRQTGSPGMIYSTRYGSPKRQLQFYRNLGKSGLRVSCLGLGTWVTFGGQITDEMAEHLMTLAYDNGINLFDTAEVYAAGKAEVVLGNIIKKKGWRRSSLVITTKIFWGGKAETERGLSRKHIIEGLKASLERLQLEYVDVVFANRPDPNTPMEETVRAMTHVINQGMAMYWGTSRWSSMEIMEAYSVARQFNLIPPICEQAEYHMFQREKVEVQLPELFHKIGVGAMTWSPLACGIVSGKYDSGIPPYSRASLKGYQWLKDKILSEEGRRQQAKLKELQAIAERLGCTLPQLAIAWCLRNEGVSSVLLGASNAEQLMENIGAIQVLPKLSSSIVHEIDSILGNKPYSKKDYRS

For `CCOC(=O)C1=C(C)Nc2nc(SCC(=O)OC)nn2C1c1cc(F)cc(F)c1` (centres undefined), the cell count in test [1] worked out at 432. The inhibition in test [1] was -15.7% (inactive); in test [3], 1% (inactive); in test [7], 2.11% (inactive); in test [8] it was 8.56% (inactive). Also, in test [2], the inhibition of aggregation is -6.3% (inactive). The nuclei count amounted to 96.1% in test [2] and 96% in test [3]. Moreover, the fluorescence slope in test [4] was -0.592 (inactive). Further, in test [5], the NADPH fluorescence slope is -3.9e-05 (inactive). Besides, the slope in test [6] was 0.00688 (inactive).
With `CCOC(=O)c1sc2nc(N3CCCC3)c3c(c2c1N)CC(C)(C)OC3`, the cell count in test [1] turned out to be 410. Moreover, the inhibition in test [1] was 2.7% (inactive); in test [3], -22.4% (inactive); in test [7], -5.95% (inactive); in test [8], 2.54% (inactive). Further, in test [2], the inhibition of aggregation is -0.3% (inactive). The nuclei count in test [2] came out at 105%; in test [3], 103%. For the same compound, the fluorescence slope in test [4] is -0.302 (inactive). Moreover, the NADPH fluorescence slope in test [5] is -1.6e-05 (inactive). Also, the slope in test [6] was 0.0041 (inactive).
For `CCOC(=O)C1=C(C)NC(C)=C(C(=O)OCC)C1C(=O)OC1CCOC1=O` (centres undefined), the cell count in test [1] amounted to 653. Moreover, the inhibition in test [1] is -4.7% (inactive); in test [3] it was -121% (inactive); in test [7], 9.93% (inactive); in test [8], 20% (inactive). Also, the inhibition of aggregation in test [2] was 5.7% (inactive). The nuclei count in test [2] was determined as 112%; in test [3], 103%. In test [4], the fluorescence slope is -0.587 (inactive). Also, in test [5], the NADPH fluorescence slope was -2.6e-05 (inactive). For the same compound, the slope in test [6] is 0.00602 (inactive).
Consider `Cn1c(NC(=O)c2cccc(Cn3cc(Cl)cn3)c2)nc2ccccc21`, for which the cell count in test [1] is 778. In addition, the inhibition in test [1] is -2.9% (inactive); in test [3], -61.1% (inactive); in test [7] it was -25.1% (inactive); in test [8], -112% (inactive). Besides, the inhibition of aggregation in test [2] is -32.7% (inactive). Moreover, the nuclei count in test [2] is 104%; in test [3], 113%. Further, in test [4], the fluorescence slope is -0.548 (inactive). Further, the NADPH fluorescence slope in test [5] was -1.6e-05 (inactive). Further, the slope in test [6] is 0.00464 (inactive).
As for `O=C(COc1ccc(Cl)cc1)NCc1nnc(SCC(=O)Nc2ccc3c(c2)OCCO3)o1`, in test [1], the cell count worked out at 375. Also, the inhibition in test [1] is 0% (inactive); in test [3], -9.1% (inactive); in test [7], -4.54% (inactive); in test [8], -2.34% (inactive). Moreover, in test [2], the inhibition of aggregation was 4.2% (inactive). In addition, the figures for the nuclei count in test [2] and in test [3] were 99.9% and 119%, respectively. Also, in test [4], the fluorescence slope is -0.359 (inactive). Also, the NADPH fluorescence slope in test [5] is -3.4e-06 (inactive). The slope in test [6] was 0.00522 (inactive).
`O=S(=O)(NC1CCCC1)c1ccccc1Cl`: in test [1], the cell count is 739. In addition, the inhibition in test [1] was -7.3% (inactive); in test [3] it was -21.2% (inactive); in test [7], 7.42% (inactive); in test [8] it was 15.4% (inactive). The inhibition of aggregation in test [2] is -2.5% (inactive). For the same compound, the nuclei count in test [2] stood at 111%; in test [3], 116%. Besides, in test [4], the fluorescence slope is -0.455 (inactive). Further, the NADPH fluorescence slope in test [5] was -3.7e-05 (inactive). Besides, the slope in test [6] is 0.00495 (inactive).
On to `c1ccc2c(c1)CNC1(CCCCC1)C2`, for which the cell count in test [1] amounted to 362. Besides, the inhibition is -3.4% (inactive) in test [1], -2.1% (inactive) in test [3], 13.3% (inactive) in test [7] and 14.2% (inactive) in test [8]. Besides, the inhibition of aggregation in test [2] was 13% (inactive). Also, the nuclei count in test [2] was 114%; in test [3], 103%. Also, the fluorescence slope in test [4] is -0.552 (inactive). For the same compound, the NADPH fluorescence slope in test [5] is 2.5e-05 (inactive). Further, the slope in test [6] is 0.00453 (inactive).
Regarding `COCCCN1C(=O)C(=O)/C(=C(/O)c2ccc(OCC(C)C)cc2C)C1c1cccnc1` (centres undefined), the cell count in test [1] was 299. For the same compound, the inhibition in test [1] is -2.4% (inactive); in test [3], -28.7% (inactive); in test [7], 7.86% (inactive); in test [8], 23.2% (inactive). Further, the inhibition of aggregation in test [2] is -8.7% (inactive). The values for the nuclei count in test [2] and in test [3] were 109% and 110%, respectively. Besides, the fluorescence slope in test [4] is -0.463 (inactive). Moreover, in test [5], the NADPH fluorescence slope was 5.8e-06 (inactive). Moreover, the slope in test [6] is 0.00417 (inactive).
As for `O=S(=O)(c1cccs1)N1CCN(Cc2nc3ccccc3s2)CC1`, the cell count in test [1] stood at 283. The inhibition in test [1] is 3.3% (inactive); in test [3], 1% (inactive); in test [7], -3.64% (inactive); in test [8], -4.76% (inactive). The inhibition of aggregation in test [2] is -5.8% (inactive). Besides, the nuclei count in test [2] is 99.8%; in test [3], 90.9%. Also, the fluorescence slope in test [4] is -0.556 (inactive). Moreover, the NADPH fluorescence slope in test [5] is 3e-05 (inactive). Further, in test [6], the slope was 0.00461 (inactive).
For the compound `O=C(Nc1ccc(N2C(=O)C3C4C=CC(C4)C3C2=O)cc1)Nc1nncs1` (centres undefined), the cell count in test [1] was found to be 668. Besides, the inhibition in test [1] was -9.8% (inactive); in test [3] it was -77.5% (inactive); in test [7], 2.97% (inactive); in test [8], -2% (inactive). The inhibition of aggregation in test [2] is 4.9% (inactive). The nuclei count in test [2] is 92%; in test [3], 125%. Moreover, in test [4], the fluorescence slope was -0.579 (inactive). Besides, the NADPH fluorescence slope in test [5] is 6.4e-08 (inactive). The slope in test [6] is 0.0068 (inactive).
For the compound `O=C(NCc1ccccn1)c1cccs1`, in test [1], the cell count is 254. The inhibition in test [1] was 12.5% (inactive); in test [3] it was -1.8% (inactive); in test [7] it was -4.29% (inactive); in test [8], 5.52% (inactive). Further, in test [2], the inhibition of aggregation was 2.9% (inactive). Also, the nuclei count in test [2] came out at 91.4%; in test [3], 95.7%. For the same compound, the fluorescence slope in test [4] was -0.479 (inactive). For the same compound, the NADPH fluorescence slope in test [5] is -5.3e-05 (inactive). For the same compound, the slope in test [6] was 0.00519 (inactive).
Turning to `COc1cccc(NS(=O)(=O)c2ccc3[nH]cc(C(=O)NC4CC4)c(=O)c3c2)c1`, the cell count in test [1] is 305. Also, the inhibition is 4% (inactive) in test [1], -42.4% (inactive) in test [3], 13.8% (inactive) in test [7] and 32.8% (inactive) in test [8]. Moreover, the inhibition of aggregation in test [2] was -2.9% (inactive). The nuclei count in test [2] came to 113%; in test [3], 126%. The fluorescence slope in test [4] was -0.603 (inactive). Further, the NADPH fluorescence slope in test [5] was -7e-05 (inactive). Besides, the slope in test [6] is 0.00731 (inactive).
With `CCSc1nnc(NC(=O)C2CCCN(S(=O)(=O)c3cnc[nH]3)C2)s1` (centres undefined), in test [1], the cell count was 577. Besides, the inhibition in test [1] is -0.5% (inactive); in test [3], -101% (inactive); in test [7], 9.63% (inactive); in test [8], 21.5% (inactive). Moreover, the inhibition of aggregation in test [2] was 10% (inactive). Further, the nuclei count is 101% in test [2] and 125% in test [3]. The fluorescence slope in test [4] is -0.537 (inactive). Besides, the NADPH fluorescence slope in test [5] was -2.1e-05 (inactive). Besides, the slope in test [6] is 0.00708 (inactive).
As to `CCN(CC)CCn1c(=N)n(CCO)c2ccccc21`, the cell count in test [1] was determined as 592. In addition, the inhibition in test [1] is 0.2% (inactive); in test [3] it was -30.1% (inactive); in test [7], 7.52% (inactive); in test [8], 39.8% (inactive). In addition, the inhibition of aggregation in test [2] was 19.1% (inactive). Besides, the figures for the nuclei count in test [2] and in test [3] were 95.6% and 91.5%, respectively. In test [4], the fluorescence slope is -0.376 (inactive). Also, the NADPH fluorescence slope in test [5] was 1.5e-05 (inactive). In test [6], the slope is 0.00357 (inactive).
